# Laboratory results from the supplement of paper PMC3334620.
# The full ranking holds about 33,000 sequences; the median of “E-score (-0.5 to 0.5)” is about -0.035, and the highest 2% start at about 0.35. This is one part of a sample in which the highest values are shown more often than they occur.
# Molecular target: T1, Pdr3 (UniProt P33200)
# T1 sequence: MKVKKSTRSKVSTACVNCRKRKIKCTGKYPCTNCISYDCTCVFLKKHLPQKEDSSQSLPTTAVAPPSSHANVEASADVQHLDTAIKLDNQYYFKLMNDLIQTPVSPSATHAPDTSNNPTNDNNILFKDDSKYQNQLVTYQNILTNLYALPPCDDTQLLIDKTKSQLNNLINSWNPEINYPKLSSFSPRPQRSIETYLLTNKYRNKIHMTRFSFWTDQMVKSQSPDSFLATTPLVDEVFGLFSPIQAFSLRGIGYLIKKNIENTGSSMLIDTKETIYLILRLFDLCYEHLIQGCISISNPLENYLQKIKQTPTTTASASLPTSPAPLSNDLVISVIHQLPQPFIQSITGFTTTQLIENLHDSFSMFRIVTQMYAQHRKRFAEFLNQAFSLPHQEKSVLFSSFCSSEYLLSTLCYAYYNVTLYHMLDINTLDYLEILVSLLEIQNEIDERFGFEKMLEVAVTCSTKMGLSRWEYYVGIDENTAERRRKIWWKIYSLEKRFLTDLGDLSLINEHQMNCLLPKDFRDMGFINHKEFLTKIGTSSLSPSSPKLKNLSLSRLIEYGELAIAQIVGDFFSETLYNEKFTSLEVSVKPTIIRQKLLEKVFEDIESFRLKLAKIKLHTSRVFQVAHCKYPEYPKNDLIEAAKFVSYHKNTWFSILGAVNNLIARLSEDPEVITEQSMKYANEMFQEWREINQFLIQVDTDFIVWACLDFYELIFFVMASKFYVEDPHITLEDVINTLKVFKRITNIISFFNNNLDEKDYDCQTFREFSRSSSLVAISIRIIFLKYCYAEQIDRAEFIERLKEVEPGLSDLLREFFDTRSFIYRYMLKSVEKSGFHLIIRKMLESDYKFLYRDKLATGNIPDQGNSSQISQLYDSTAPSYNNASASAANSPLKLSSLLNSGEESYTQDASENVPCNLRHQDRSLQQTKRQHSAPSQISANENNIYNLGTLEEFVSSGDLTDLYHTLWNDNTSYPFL
# Assay: PBM E-score (8-mer binding enrichment) (E-score (-0.5 to 0.5)); higher = stronger / more preferred TF binding
# Conditions: protein concentration: 200 nM; construct: GST-full length
# Method in brief: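 Universal all-10-mer Agilent arrays, fresh or stripped once, were converted to double-stranded form by primer extension. GST-tagged yeast transcription factors from PURExpress in vitro transcription/translation, full-length or DNA-binding domain only, were applied at about 100-200 nM and detected with fluorescent anti-GST. After masliner normalisation, the Universal PBM Analysis Suite scored each ungapped eight-base word together with its reverse complement by E-score.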
row,Sequence,PBM E-score
1,GCTAGAGC,-0.272
2,ATCCTTGG,-0.0819
3,TATGTCAA,0.0343
4,GCGCACGA,0.0416
5,ACGTGGAG,-0.132
6,CCACGGAC,0.34
7,CAGCCGGG,0.229
8,AGCACTTA,-0.102
9,ACGGATCA,0.366
10,CCCCCGCG,0.349
11,CGGCGCCA,0.171
12,CACCCCGG,0.236
13,CGGGATGA,0.369
14,TACACGTA,-0.168
15,ATCCAAAA,-0.00928
16,CAGATCCC,0.0667
17,AACTGATA,0.0335
18,ATGCCGCG,0.346
19,ACGGAACG,0.48
20,CGAACGGA,0.407
21,ATTCAAAA,0.0638
22,ACCGTTCC,0.364
23,ATAGACCC,0.154
24,CACTTTAG,-0.149

row,Sequence,PBM E-score
1,CCCCCCAG,-0.372
2,TTGGAAAA,-0.141
3,CCGGCTTA,0.356
4,CCCCGACA,0.0765
5,CGGATCGC,0.279
6,AGCTCCCT,-0.178
7,ATCTTCGA,-0.115
8,GATACGAA,0.033
9,CGCGCGCG,0.372
10,CCCGGGTA,0.438
11,GGTCGACC,0.38
12,CCGGGAGG,0.334
13,AGCGAACG,-0.134
14,CTGTTCTC,-0.0802
15,GGTTCCCA,-0.0344
16,GTTCCGCA,0.462
17,AATGAAAC,0.059
18,CTTCCGGA,0.451
19,GTCAGTAA,-0.145
20,CCCGCCCG,0.372
21,GTTCGGCA,0.054
22,AGGAAAAA,-0.157
23,ATTTCCCA,0.0046
24,CGGTTCCC,0.153

row,Sequence,PBM E-score
1,CATGAGTA,-0.168
2,ACTTCCGA,0.355
3,ATCCGCAT,0.267
4,AGCATTTG,-0.0766
5,CAGCGCAG,-0.00798
6,GCGGATGA,0.303
7,ACCACGGA,0.377
8,AATTCCTC,0.0037
9,CCACCCCG,0.165
10,GGGAGATA,0.0536
11,AACCTAGA,0.11
12,ACCCTCCC,0.299
13,GTTGATCA,0.0338
14,ATCCGGTG,0.35
15,GGGATCCC,0.374
16,AGGCCGGA,0.256
17,ACTTCCAA,-0.127
18,CATCCGCC,0.345
19,ATCCCTGG,-0.0752
20,ACGCCGGA,0.289
21,GCTACTAC,0.146
22,TAGCGGGA,0.14
23,TTATGGAA,0.0348
24,ATCCGCCA,0.185

row,Sequence,PBM E-score
1,GATCCAAA,0.064
2,GTACGGAC,0.278
3,CCTTTAGA,-0.22
4,CCGCCGCC,0.244
5,CGGCCGGC,0.371
6,AGGTCTAA,-0.0213
7,AGAACCGA,0.0498
8,CAGGGACA,0.0593
9,CTGCAGGC,-0.094
10,CGTGTTCC,0.383
11,CTAGCAAA,-0.187
12,ACCGCGAG,-0.00369
13,CCTAGTGC,-0.0662
14,CTCCCCGC,0.34
15,AGAATACT,-0.121
16,AATTCCCT,-0.207
17,CAGTTACC,-0.0312
18,AAGAGCCC,-0.00683
19,ACCGCCGA,0.103
20,ATCGGAGC,0.275
21,CCGTACGA,0.00505
22,AGGCACGC,0.049
